Measurements published in PubChem BioAssay AID2717 (Broad Institute, 2010).
Screen size: about 300,000 compounds; about 3,200 (1.1%) were called active. The sample holds actives, similar compounds and a random draw of the others, so the mix is not that of the screen. A number with no mark means an inactive call. Rule as the data show it: active = inhibition above about 75%; inconclusive = no clear call, values can overlap the other calls; inactive = below that; tested in HMLE shEcad cells.

experiment: growth suppression of cancer stem-like cells – cell-based, luminescence, primary screen (AID 2717); conditions: cancer stem cell-like cells viability, at 7.5 µM, stronger effect = higher value

Row | Compound | inhibition
1 | COc1ccc(N(CCC(=O)NCCc2ccccc2)S(=O)(=O)c2ccc(C)cc2C)cc1 | 0.378%
2 | Cc1ccc(C)c(S(=O)(=O)N2CCN(c3ncnc4sccc34)CC2)c1 | 101% (active)
3 | CO[C@@H]1[C@@H](OC(N)=O)[C@@H](O)C(Oc2ccc3c(O)c(NC(=O)c4ccc(O)c(CC=C(C)C)c4)c(=O)oc3c2C)OC1(C)C (stereo not given in full) | -16%
4 | C/C=C/c1ccc(OCC(=O)NNC(=O)CN(C)S(=O)(=O)c2ccc(C)cc2)c(OC)c1 | -2.93%
5 | COc1ccc2sc(-c3ccc(S(C)(=O)=O)cc3)c(C#Cc3cncn3C)c2c1 | 45.5%
6 | O=C(COC(=O)c1ccc(F)c(S(=O)(=O)N2CCOCC2)c1)NCc1ccc2c(c1)OCO2 | 8.38%
7 | O=C(CSc1nccn1-c1cccc(F)c1)NC1CCCC1 | -0.605%
8 | COc1ccccc1N1CCN(C(=O)CSc2ncnc3c2cnn3-c2ccc(C)c(C)c2)CC1 | 75.8% (active)
9 | Oc1ccc(/C=N/Nc2nc(-c3ccccc3F)nc3ccccc23)c(O)c1 | 123% (active)
10 | CC1Cc2ccccc2N1S(=O)(=O)c1cccc(C(=O)OCC(=O)N2CCOCC2)c1 (stereo not given) | -6.52%
11 | O=C(CNC(=O)c1ccco1)NNC(=O)c1ccc(Br)cc1 | 5.78%
12 | O=C(NNC(=O)c1cccc(S(=O)(=O)Nc2ccc(Cl)cc2)c1)c1ccc(=O)[nH]c1 | -9.6%
13 | Cc1cccc(NC(=O)c2nc(S(=O)(=O)Cc3ccccc3)ncc2Cl)c1 | 109% (active)
14 | OCCNc1nc(Nc2ccc(Cl)c(Cl)c2)nc2ccccc12 | 102% (active)
15 | O=C(NN=Cc1ccc(N2CCOCC2)cc1)c1cc2ccccc2cc1O | 10.1%
16 | COc1ccc(C(=O)Nc2cc(S(=O)(=O)N3CCCC3)ccc2Cl)cc1 | 7.7%
17 | COC(=O)c1ccc(C)c(NC(=O)Cn2c(C)csc2=O)c1 | 13.1%
18 | COc1cc(OC)cc(-c2c(-c3cccs3)c3cc(-c4ccc(OC)cc4F)ccc3n2C)c1 | -6.57%
19 | COc1ccc(CCNc2nc(-c3cccc(NC(C)=O)c3)cs2)cc1OC | -2.96%
20 | C=C(Br)Cn1c(CCCC)nc2ccccc21 | 77.7% (active)
21 | Cc1nc2ccccc2nc1N/N=C/c1ccc(O)cc1O | 63.2%
22 | COc1ccc(Cl)cc1NC(=O)CN1CCN(C(=O)N2CCOCC2)CC1 | -6.19%
23 | O=C(c1cnccn1)N1CCN(S(=O)(=O)c2cccc(Cl)c2)CC1 | -17.3%
24 | CC1CCCCC12NC(=O)N(CC(=O)N1CCN(c3ccccc3)CC1)C2=O (stereo not given) | -3.2%
25 | CCN(c1ccccc1)S(=O)(=O)c1cccc(C(=O)NCc2ccccc2CN2CCOCC2)c1 | -15.2%
26 | COc1ccccc1C1=CC(=O)CCC1 | -22.3%
27 | O=C(CCNC(=O)c1ccc(Br)cc1)NCC(c1ccco1)N1CCCCC1 (stereo not given) | -10.9%
28 | CC(C)CC1(C)NC(=O)N(CC(=O)Nc2ccc3c(c2)OCCO3)C1=O (stereo not given) | -19%

Row | Compound | inhibition
29 | COCCCNC(=O)CC1C[C@H](C(=O)N2CCCCC2)[C@@]2(CCc3ccccc3)c3[nH]c4ccccc4c3CCN2C1=O (stereo not given in full) | -19.5%
30 | CC(=O)N1CCN(CC(=O)Nc2ccc(SC(F)F)cc2)CC1 | 5.6%
31 | O=c1cc(N2CCCCC2)c(-c2ccccc2)nn1Cc1cccc(F)c1 | 76.4% (active)
32 | O=C(Nc1cc(S(=O)(=O)Nc2ccc(Cl)cc2)ccc1O)c1ccc(F)cc1F | 18.9%
33 | CCCNC(=O)c1c(N)n(-c2ccc(S(N)(=O)=O)cc2)c2nc3ccccc3nc12 | 0.593%
34 | O=C(Nc1ccn(Cc2ccccc2F)n1)c1ccc(COc2ccc(Cl)cc2Cl)o1 | 80.3% (active)
35 | O=C(Nc1ccccc1Cl)/C(Cl)=C(\Cl)S(=O)c1ccccc1 (stereo not given) | 145% (active)
36 | O=C(NCC#CCSc1nnc(-c2cccc3ccccc23)o1)c1cccs1 | 44.4%
37 | CCOC(=O)/C(C#N)=C/c1cn(CCC(=O)O)nc1-c1ccc(Br)cc1 | -7.96%
38 | CN(CC(=O)NC1CCN(Cc2ccccc2)CC1)S(=O)(=O)c1ccc(Cl)s1 | -6.54%
39 | Oc1ccccc1N1CCN(c2ncnc3sc(-c4ccccc4)cc23)CC1 | 80.7% (active)
40 | COc1ccc(Oc2c(Cl)cnn(-c3ccccc3)c2=O)cc1 | 22%
41 | COc1cc(S(=O)(=O)N2CCN(C(=O)C3CC3)CC2)ccc1NC(C)=O | 1.76%
42 | Cc1c(CC(=O)NCCCCCC(=O)O)c(=O)oc2cc3occ(-c4ccccc4)c3cc12 | -4.15%
43 | Cc1cc(C)c(S(=O)(=O)N2CCC(C(=O)OCc3c(C)noc3C)CC2)c(C)c1 | 1.55%
44 | CCOc1ccccc1Nc1nnc(SCC(=O)NCC2CCCO2)s1 (stereo not given) | -6.96%
45 | COc1ccc(/C=C(\C#N)c2c[nH]c3ccccc23)cc1 | 102% (active)
46 | CC(NC(=O)COC(=O)Cn1cc(C(F)(F)F)ccc1=O)c1ccccc1 (stereo not given) | -18.4%
47 | CN1CCN(C(=O)c2ccc(-c3ccc(Br)cc3)o2)CC1 | 44%
48 | Cc1ccc2nc(-c3cccnc3)c(NC3CCCC3)n2c1 | -4.39%
49 | O=C(COC(=O)c1cccnc1Cl)NC12CC3CC(CC(C3)C1)C2 | -4.72%
50 | CC1(C)Cc2ccccc2-c2[nH]c(=S)[nH]c(=O)c21 | 0.325%
51 | CC(C)Cn1c(N)c(C(=O)NCc2cccs2)c2nc3ccccc3nc21 | 116% (active)
52 | CCOc1ccc(NC(=O)CN(C)C(=O)Cc2sc(C)nc2-c2ccc(F)cc2)cc1OCC | -4.92%
53 | CCOc1ccc2nc(NC(=O)c3cc([N+](=O)[O-])ccc3N3CCOCC3)sc2c1 | 36.3%
54 | COc1ccc(NC(=O)c2cc(-c3ccc(C)cc3)on2)cc1 | 11.2%
55 | COc1ccc(C)cc1S(=O)(=O)N1CCN(S(=O)(=O)c2cc(C(=O)O)ccc2C)CC1 | -3.35%
